The results in this text go back to PubChem BioAssay.

A short description of assay [1]: inhibitors of TNFa-induced NFkB p65 translocation, primary screen, imaging, HUVEC, MLSMR starter and 10KST1 sets (AID 438;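 active = inhibition above 20% together with a positive visual image hit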;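 also: compound added about 3h40 before a 20 min TNFalpha stimulation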;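 as to inhibition: signal is the nuclear over cytoplasmic p65 intensity ratio per well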). As to conditions: HUVEC TNFa-induced p65 nuclear translocation; cell count: measured here: nuclei count (cytotoxicity indicator), at 2.08 µM; inhibition: at 2 µM, stronger effect = higher value, 0% TNFa-plus-vehicle, 100% no-TNFa wells.
Assay [2] is described as follows: inhibitors of mutant huntingtin aggregation, primary screen, imaging, exon1htt(103Q)mCFP cells, high-content imaging (AID 483;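 active = visual image review flags a hit and inhibition of aggregation exceeds 20%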;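 also: compound exposure lasted 3 days before fixation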;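 as to nuclei count: percent of the per-plate median nuclei count of sample wells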). The note with it: exon1htt(103Q)mCFP cell line, aggregate imaging, at 2 µM; inhibition of aggregation: stronger effect = higher value; nuclei count: measured here: cell count, toxicity.
A short description of assay [3]: inhibitors of E-selectin induction by TNFa, primary screen, imaging, HUVEC, immunofluorescence, MLSMR starter and 10KST1 sets (AID 487;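 active = visually confirmed hit in the image check and inhibition above 20%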;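 as to inhibition: signal is fraction of cell area covered by stained E-selectin grains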;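 as to nuclei count: 100% = median nuclei count of all wells on the same plate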). The note with it: HUVEC TNFalpha-induced E-selectin immunofluorescence imaging, at 2 µM; inhibition: stronger effect = higher value; nuclei count: measured here: cell number, toxicity.
Assay [4] deals with Voltage-gated potassium channel subunit beta-2 (Rattus norvegicus) (UniProt P62483). In words: KvBeta enzyme negative modulators, primary screen, biochemical, NADPH fluorescence (AID 622;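 active = fluorescence slope higher than the sample average by over 3 SD, cut at about -0.22 in these data, passing the limit was not always enough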;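 also: slope of raw intensity against log time taken from 70 to 1610 s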). As to conditions: recombinant KvBeta, 4-cyanobenzaldehyde reduction, at 10 µM, stronger effect = higher value.
Assay [5] shares this target. The assay can be described thus: KvBeta positive modulators, primary screen, biochemical, NADPH fluorescence (AID 623;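 active = NADPH fluorescence slope more negative than the mean of all samples by about 3 SD, 99.7% confidence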;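 also: fluorescence intensity change per second fitted from 20 to 320 s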). As to conditions: Recombinant KvBeta, NADPH fluorescence decrease slope, 10 min; at 10 µM; stronger effect = lower value.
The target in assay [6] is Alpha-2C adrenergic receptor (Homo sapiens) (UniProt P18825). In words: modulators of alpha2C/GIRK thallium flux, primary screen, cell-based, HEK293 alpha2C/GIRK1/2 (AID 624;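 active = fluorescence slope after compound addition differing from the mean of all screened samples at 99.7% confidence, in either direction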;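 also: slope of fluorescence ratio to pre-addition baseline per second over 15 to 24 s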). As to conditions: thallium flux BTC fluorescence, at 10 µM, actives lie on both sides.
Assay [7] can be described thus: inhibitors of Sendai virus-induced IRF3 signaling, primary screen, TLR/RLR signaling modifier project, cell-based, Sendai virus stimulus, luciferase, 10K MLSCN set (AID 602276;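 active = inhibition at or above 50% at 10 µM; inactive = inhibition below 50%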;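 also: firefly luciferase from ISG56 promoter only with Renilla not read in this screen; 0% = Sendai virus plus DMSO and 100% = medium plus DMSO without virus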). As to conditions: HEK293 RL24 IRF3 luciferase reporter, at 10 µM, stronger effect = higher value.
Assay [8] in a line: inhibitors of poly I:C-induced TLR3 signaling, primary screen, cell-based, poly I:C stimulus, luciferase, 10K MLSCN set (AID 602277). The note with it: HEK293-TLR3 RL24 IRF3 luciferase reporter, at 10 µM, stronger effect = higher value. (In general: A reporter such as luciferase makes a cellular process visible.)

The source made the active and inactive calls.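 The calls were made as follows, unless noted: active = inhibition of the reporter signal at or above 50%; inactive = inhibition below 50%.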

Chain of Alpha-2C adrenergic receptor (Homo sapiens) (P18825 whole entry, looked up): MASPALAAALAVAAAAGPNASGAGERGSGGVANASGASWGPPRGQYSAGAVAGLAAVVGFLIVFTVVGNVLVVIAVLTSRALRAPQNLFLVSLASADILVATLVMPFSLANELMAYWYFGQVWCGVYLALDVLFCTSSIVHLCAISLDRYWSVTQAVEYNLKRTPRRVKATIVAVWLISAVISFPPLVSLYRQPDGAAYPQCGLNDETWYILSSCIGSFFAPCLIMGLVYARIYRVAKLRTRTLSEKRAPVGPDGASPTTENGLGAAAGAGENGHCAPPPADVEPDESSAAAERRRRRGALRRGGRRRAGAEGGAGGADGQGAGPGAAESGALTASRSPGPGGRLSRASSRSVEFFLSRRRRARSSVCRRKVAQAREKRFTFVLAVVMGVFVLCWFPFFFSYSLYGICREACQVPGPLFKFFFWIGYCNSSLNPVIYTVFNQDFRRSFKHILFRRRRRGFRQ
Chain of Voltage-gated potassium channel subunit beta-2 (Rattus norvegicus) (P62483 whole entry, looked up): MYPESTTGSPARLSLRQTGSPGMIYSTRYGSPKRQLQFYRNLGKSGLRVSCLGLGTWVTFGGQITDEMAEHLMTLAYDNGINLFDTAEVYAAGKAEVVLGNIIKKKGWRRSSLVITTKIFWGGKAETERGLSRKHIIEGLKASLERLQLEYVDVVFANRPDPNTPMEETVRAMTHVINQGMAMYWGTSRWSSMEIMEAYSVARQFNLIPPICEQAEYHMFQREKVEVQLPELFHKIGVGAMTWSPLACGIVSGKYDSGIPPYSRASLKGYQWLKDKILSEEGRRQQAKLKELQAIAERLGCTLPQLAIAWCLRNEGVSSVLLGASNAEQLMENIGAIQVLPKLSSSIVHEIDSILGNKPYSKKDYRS

Consider `Cc1ccc(CC2SC(=O)NC2=O)cc1Cl` (centres undefined), for which, in assay [1], the cell count came out at 790. Further, the inhibition (usually the drop in the measured response relative to a control, in per cent) is 10.4% (inactive) in assay [1], 0% (inactive) in assay [3], 10.2% (inactive) in assay [7] and 12% (inactive) in assay [8]. The inhibition of aggregation in assay [2] was -3% (inactive). Moreover, the nuclei count in assay [2] was 97.9%; in assay [3] it was 119%. The fluorescence slope in assay [4] is -0.488 (inactive). Besides, in assay [5], the NADPH fluorescence slope is -5.4e-05 (inactive). Also, the slope in assay [6] is 0.00487 (inactive).
On to `CC(=O)C1=C(C)OC(N)=C(C#N)C1c1ccncc1` (centres undefined), for which the cell count in assay [1] turned out to be 322. Besides, the inhibition in assay [1] was 3.7% (inactive); in assay [3], 39.3% (inactive); in assay [7] it was 12.5% (inactive); in assay [8] it was 16.8% (inactive). The inhibition of aggregation in assay [2] was -14.4% (inactive). Moreover, the nuclei count in assay [2] worked out at 97.8%; in assay [3], 112%. In addition, in assay [4], the fluorescence slope was -0.616 (inactive). Moreover, in assay [5], the NADPH fluorescence slope was -5.3e-05 (inactive). Moreover, in assay [6], the slope was 0.004 (inactive).
As to `COc1ccc(-c2nnc(SCC(=O)N3CCOCC3)o2)cc1OC`, in assay [1], the cell count worked out at 603. In addition, the inhibition in assay [1] was 19% (inactive); in assay [3], 38.5% (inactive); in assay [7], -13.3% (inactive); in assay [8], 4.93% (inactive). In assay [2], the inhibition of aggregation is -39.9% (inactive). In addition, the nuclei count in assay [2] amounted to 86.5%; in assay [3], 78.3%. The fluorescence slope in assay [4] is -0.54 (inactive). For the same compound, the NADPH fluorescence slope in assay [5] was 1.3e-05 (inactive). Further, the slope in assay [6] is 0.0068 (inactive).
With `O=C(CSc1nnc(SCc2ccc(Cl)cc2)s1)N1CCN(C(=O)c2ccco2)CC1`, the cell count in assay [1] is 236. Besides, the inhibition is 42.2% (active) in assay [1], -194% (inactive) in assay [3], -1.92% (inactive) in assay [7] and -7.44% (inactive) in assay [8]. Moreover, the inhibition of aggregation in assay [2] was -21.7% (inactive). The results for the nuclei count in assay [2] and in assay [3] were 116% and 152%, respectively. Further, in assay [4], the fluorescence slope was -0.519 (inactive). In addition, the NADPH fluorescence slope in assay [5] is -0.000144 (inactive). The slope in assay [6] is 0.00593 (inactive).
On to `CC(=O)CCc1ccc(OCCCCn2cncn2)cc1`, for which, in assay [1], the cell count came to 513. Also, the inhibition is 6.8% (inactive) in assay [1], -58.4% (inactive) in assay [3], 1.5% (inactive) in assay [7] and -5.67% (inactive) in assay [8]. Besides, in assay [2], the inhibition of aggregation was 15.6% (inactive). The nuclei count in assay [2] was determined as 92.1%; in assay [3], 116%. In addition, the fluorescence slope in assay [4] is -0.625 (inactive). Besides, in assay [5], the NADPH fluorescence slope is -1.7e-05 (inactive). Also, in assay [6], the slope is 0.00807 (inactive).
For the compound `O=C(O)c1cccc(COCC(F)(F)C(F)F)c1`, the cell count in assay [1] stood at 714. For the same compound, the inhibition is -9% (inactive) in assay [1], -16.8% (inactive) in assay [3], 5.99% (inactive) in assay [7] and 5.49% (inactive) in assay [8]. In addition, in assay [2], the inhibition of aggregation is 17.2% (inactive). In addition, the nuclei count came to 101% in assay [2] and 102% in assay [3]. Also, in assay [4], the fluorescence slope was -0.497 (inactive). In addition, the NADPH fluorescence slope in assay [5] is -4.4e-05 (inactive). In addition, in assay [6], the slope is 0.00506 (inactive).
In the case of `COc1ccc(NC(=O)c2cnc3n(c2=O)CCS3)cc1OC`, the cell count in assay [1] was 484. Also, the inhibition in assay [1] is -3.4% (inactive); in assay [3] it was -9.5% (inactive); in assay [7] it was -2.41% (inactive); in assay [8], -20.9% (inactive). In addition, the inhibition of aggregation in assay [2] was -15% (inactive). In addition, the results for the nuclei count in assay [2] and in assay [3] were 92.4% and 98.8%, respectively. The fluorescence slope in assay [4] was -0.515 (inactive). Besides, in assay [5], the NADPH fluorescence slope was -3.9e-05 (inactive). Besides, the slope in assay [6] is 0.00659 (inactive).
Take `COc1ccc(-n2cnnc2SCCC#N)cc1`: in assay [1], the cell count came out at 520. In addition, the inhibition in assay [1] is -3.8% (inactive); in assay [3], -115% (inactive); in assay [7], 6.27% (inactive); in assay [8] it was 12% (inactive). Also, in assay [2], the inhibition of aggregation is -0.2% (inactive). Besides, the figures for the nuclei count in assay [2] and in assay [3] were 82.5% and 122%, respectively. In addition, in assay [4], the fluorescence slope is -0.549 (inactive). In assay [5], the NADPH fluorescence slope was -2.7e-05 (inactive). Besides, the slope in assay [6] was 0.00567 (inactive).
For the compound `C=CCNC(=O)c1ccc(Cl)cc1Cl`, the cell count in assay [1] was found to be 344. The inhibition is 1.6% (inactive) in assay [1], -31.6% (inactive) in assay [3], 0.0277% (inactive) in assay [7] and 23.8% (inactive) in assay [8]. Further, the inhibition of aggregation in assay [2] was -21.2% (inactive). In addition, the nuclei count was 87.7% in assay [2] and 91.8% in assay [3]. In assay [4], the fluorescence slope was -0.478 (inactive). Besides, the NADPH fluorescence slope in assay [5] was -4.6e-05 (inactive). Moreover, the slope in assay [6] is 0.00715 (inactive).
On to `COc1ccc(CNS(=O)(=O)c2ccc3oc(C(=O)O)c(C)c3c2)cc1`, for which the cell count in assay [1] is 624. Also, the inhibition was -4.4% (inactive) in assay [1], -31.4% (inactive) in assay [3], 15.6% (inactive) in assay [7] and 20.3% (inactive) in assay [8]. Also, the inhibition of aggregation in assay [2] was -6% (inactive). Moreover, the nuclei count in assay [2] came out at 75.2%; in assay [3], 114%. In assay [4], the fluorescence slope was -0.466 (inactive). Besides, the NADPH fluorescence slope in assay [5] was 8.2e-05 (inactive). Further, the slope in assay [6] was 0.00607 (inactive).
For `CCN1CCN(Cc2ccc(NC(=O)Nc3ccccc3)cc2)CC1`, the cell count in assay [1] stood at 552. For the same compound, the inhibition is -7.5% (inactive) in assay [1], -49.1% (inactive) in assay [3], 10.6% (inactive) in assay [7] and -14.4% (inactive) in assay [8]. Also, the inhibition of aggregation in assay [2] is -20.2% (inactive). The nuclei count was 56.6% in assay [2] and 102% in assay [3]. Also, the fluorescence slope in assay [4] is -0.605 (inactive). In addition, in assay [5], the NADPH fluorescence slope is -1.7e-05 (inactive). In addition, the slope in assay [6] is 0.00679 (inactive).
On to `CC1(C)CC(=O)C=C(NCCN2CCN(C(=O)Nc3ccccc3)CC2)C1`, for which the cell count in assay [1] was 730. Moreover, the inhibition is -5.8% (inactive) in assay [1], -2.1% (inactive) in assay [3], -1.55% (inactive) in assay [7] and -0.835% (inactive) in assay [8]. The inhibition of aggregation in assay [2] is 0% (inactive). Further, the nuclei count in assay [2] is 99.6%; in assay [3], 109%. For the same compound, the fluorescence slope in assay [4] was -0.412 (inactive). Besides, the NADPH fluorescence slope in assay [5] is -4.4e-05 (inactive). Moreover, the slope in assay [6] is 0.0067 (inactive).
For the compound `Cc1cccc(NC(=O)c2cc3ccccc3o2)c1`, the cell count in assay [1] was 549. In addition, the inhibition in assay [1] is -23% (inactive); in assay [3], 15.3% (inactive); in assay [7] it was -17.2% (inactive); in assay [8], -74.5% (inactive). In addition, the inhibition of aggregation in assay [2] is 10.7% (inactive). Also, the figures for the nuclei count in assay [2] and in assay [3] were 103% and 157%, respectively. The fluorescence slope in assay [4] was -0.506 (inactive). Moreover, the NADPH fluorescence slope in assay [5] is 1.8e-05 (inactive). In addition, the slope in assay [6] was 0.00578 (inactive).
Turning to `CC(NS(=O)(=O)c1ccc(OCC(=O)N2CCOCC2)c(Cl)c1)c1ccccc1` (centres undefined), the cell count in assay [1] turned out to be 338. The inhibition in assay [1] was -6.5% (inactive); in assay [3] it was -51.1% (inactive); in assay [7] it was 18.7% (inactive); in assay [8] it was 12.4% (inactive). Moreover, the inhibition of aggregation in assay [2] was 0.2% (inactive). Also, the nuclei count in assay [2] was 104%; in assay [3], 76.7%. In addition, the fluorescence slope in assay [4] is -0.409 (inactive). The NADPH fluorescence slope in assay [5] is -3.1e-05 (inactive). Also, the slope in assay [6] was 0.00508 (inactive).
